Among all 2,100 compounds or so, about 760 (36%) were called active. A selection follows. A number with no mark means an inactive call.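 How the source made its calls: active means thallium-flux fluorescence traces judged by eye to show enhanced or reduced glutamate response, manual score 1 or -1, so both directions (some results past the limit were not filed as active); inactive means the rest, including fluorescent or raised-baseline compounds.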

The test can be described thus: thallium influx changes without GIRK channels – cell-based, HEK-293 rmGlu8, no GIRK, thallium flux, counter-screen for GIRK activator project, confirmation (AID 623868).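 Further: extra codes mark interference with 3 for fluorescent and 4 for baseline rise.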 To be noted: thallium flux fluorescence, at 10 µM, actives lie on both sides, codes: 1 enhancer, -1 blocker, 0 none, thallium stimulus containing EC20 glutamate.
Consider `Cc1ccc(/C=N/Nc2nc(Cl)c(Cl)cc2Cl)s1`, for which the manual score was 1 (active). Take `Fc1ccc(NC(=S)Nc2ccccc2OC(F)F)cc1Cl`: the manual score is 0. The figure for `O=C1c2ccsc2SCCN1Cc1c(Cl)cccc1Cl` is 0; for `Cc1ccc2nsnc2c1NC(=S)NC(=O)c1ccco1` it is 1 (active). Regarding `COc1cc2c(cc1NC(=O)COc1ccccc1OC)oc1ccccc12`, the manual score was 0. With `O=C1NC(=S)SC1=C1CCCCCC1`, the manual score is 1 (active). On to `Cc1ccc(-c2nnn(CC(=O)NC3CC4CCC3C4)n2)cc1` (centres undefined), for which the manual score was 0. Consider `COc1ccccc1C(=O)NC(=S)NNC(=O)c1sc2ccccc2c1Cl`, for which the manual score is 1 (active). For `Cc1c(C(=O)NC(=S)Nc2ccccc2N2CCCC2)cccc1[N+](=O)[O-]`, the manual score was 1 (active). Next, `CCOC(=O)c1nn(-c2ccc(F)cc2)c(C)c1C(C)=O`: 0. Regarding `Cc1cccc(NC(=O)NC(C)CCc2ccccc2)c1` (centres undefined), the manual score is 0. For the molecule `C=C(C)C1CC=C(C)/C(=N/NC(=O)COc2ccc(C)cc2)C1` (centres undefined), the manual score is 0. Next, `COc1cccc2[nH]c3c(N4CCCC(C)C4)ncnc3c12` (centres undefined): 0; `Cc1ccc(NC(=O)C(c2ccccc2)C2CCCC2)cc1` (centres undefined): 0; `CCOC(=O)C1=C(C)N=C2SCCC(=O)N2C1c1sccc1C` (centres undefined): -1 (active). For `CC(C)NC(=O)/C(=C/c1ccco1)c1ccccc1`, the manual score was 0. The figure for `c1ccc2c(c1)oc1c(N3CCN(Cc4ccc5c(c4)OCO5)CC3)ncnc12` is 0. The figure for `Cc1sc2ncnc(N(C)Cc3cccs3)c2c1C` is -1 (active); for `O=C(/C=C/c1ccccc1)NC(NC(=S)Nc1cccc(Cl)c1)C(Cl)(Cl)Cl` (centres undefined) it is 0. In the case of `O=C(NC(=S)Nc1ccc2c(c1)OCO2)c1ccccc1`, the manual score is 1 (active). As to `O=C(COc1ccc(Cl)cc1Cl)NC(=S)N1CCCc2ccccc21`, the manual score is 1 (active).

Turning to `CCn1c(N)c(C(=O)NCc2ccco2)sc1=S`, the manual score was 0. With `O=C(Nc1cccs1)Nc1c(F)c(F)c(F)c(F)c1F`, the manual score was 0. `Cc1ccc(C(=O)CC(=O)c2cc(Cl)ccc2O)cc1`: the manual score was 0. For `Cc1ccc(C2CC2C(=O)NNC(=S)Nc2cccc(Cl)c2)cc1` (centres undefined), the manual score was 0. Next, `C=CCN1C(=O)/C(=C2/Sc3ccccc3N2C)SC1=Nc1c(C)n[nH]c1C`: 0; `C=CCNCc1cccn1-c1sc2c(c1C#N)CCCC2`: 0. The figure for `Fc1ccc(-c2nnc3ccc(N4CCc5ccccc5C4)nn23)cc1` is 0; for `CCN(CC)CCN1C(=O)c2oc3ccccc3c(=O)c2C1c1ccccc1` (centres undefined) it is 0.5.

Turning to `O=C(NN=C(Cc1ccccc1)Cc1ccccc1)c1ccc(F)cc1`, the manual score is 0.

For the molecule `O=C(O)CCC(=O)NC1CCCCCCC1`, the manual score is 0.

Turning to `Cc1ccc(C(=O)NNC(=S)NC(=O)COc2ccccc2)cc1`, the manual score is 1 (active).

As for `Cn1c2ccccc2c2cc(C(=O)NNS(=O)(=O)c3ccc(F)cc3)sc21`, the manual score is 0.5. In the case of `O=C(NC(=S)Nc1cc(C(F)(F)F)ccc1Cl)c1ccccc1`, the manual score is 0.

As for `Cc1ccc(Cn2c(SCC(=O)NCC3CCCO3)nc3c(sc4ccccc43)c2=O)cc1` (centres undefined), the manual score is 0. Turning to `O=C(C1CCC(Cn2c(=S)[nH]c3ccccc3c2=O)CC1)N1CCN(c2ccccc2)CC1` (centres undefined), the manual score is 0. For the molecule `CC(C)Oc1ccc(C2CC(=O)N(c3ccccc3)C2=O)cc1` (centres undefined), the manual score was 0. Take `Cc1csc(SCC(=O)Nc2nc3ccccc3s2)n1`: the manual score was 0. As for `Cc1ccc(OCCCC(=O)Nc2nccs2)cc1`, the manual score is 0. Regarding `CCN(CC)c1ccc2cc(-c3nc4ccccc4[nH]3)c(=O)oc2c1`, the manual score was 3. Regarding `CCOC(=O)C1=NNC(C(=O)c2ccc(OC)cc2)C1c1ccccc1` (centres undefined), the manual score is 0. As for `CC1=NN(C(N)=S)C(=O)C1N=Nc1ccccc1C` (centres undefined), the manual score is 1 (active). Next, `COc1ccccc1C(=O)NNC(=S)NC(=O)c1ccco1`: 1 (active).

Turning to `Cc1onc(-c2ccccc2)c1C(=O)NNC(=S)NC(=O)c1ccc(Br)cc1`, the manual score was 1 (active). Consider `C=CCN(CC=C)C(=S)NC(=O)c1ccc(C)c(Br)c1`, for which the manual score is 1 (active).

Turning to `Clc1ccc(Cl)c(OCc2cc(-c3ccccc3Cl)on2)c1`, the manual score was 0. With `COC(=O)c1c(NC(=S)Nc2ccc(F)cc2[N+](=O)[O-])sc2c1CCCCC2`, the manual score is 1 (active). As for `O=C(NC(=S)Nc1ccccc1N1CCCCC1)c1ccco1`, the manual score was 0. Next, `O=C(NC(=S)N1CCCc2ccccc21)c1ccc(Br)cc1`: 1 (active). With `CCCCCNC(=O)c1ccc2c(=O)[nH]c3c(C(=O)NCC4CCCO4)sc(=S)n3c2c1` (centres undefined), the manual score was -1 (active). The figure for `COc1cc(NC(=O)Cc2cccs2)cc(OC)c1` is 0; for `O=c1sc(N2CCN(c3ccccc3F)CC2)nc2ccsc12` it is 0. `Cc1ccccc1C(=O)Nc1ccccc1C(=O)N/N=C\c1ccco1`: the manual score is 1 (active). For the molecule `CC1CCN(c2c([N+](=O)[O-])c(=O)oc3ccccc23)CC1`, the manual score was 0. With `CCCn1nnnc1NC(=O)c1ccc2ccccc2c1`, the manual score is 1 (active). Turning to `CC(C)(C)c1ccc(C(=O)NC(=S)Nn2cnnc2)cc1`, the manual score was 0.

Turning to `Cc1ccccc1NC1=C(Cl)C(=O)OC1OC(=O)c1ccco1` (centres undefined), the manual score is -1 (active). Next, `CCn1c(-c2cc3ccccc3cc2O)n[nH]c1=S`: 0.

On to `COc1ccc(Cn2c(=S)[nH]c3ccsc3c2=O)cc1`, for which the manual score was 1 (active). For `Oc1ccc2ccccc2c1N=Nc1ccccn1`, the manual score was 1 (active).

As for `CCN(Cc1ccccc1)C(c1ccccn1)c1nnnn1C1CCCCC1` (centres undefined), the manual score is 0. On to `O=C(Nc1nnc(-c2ccc(Cl)cc2)o1)C1=COCCO1`, for which the manual score is 0.5. Consider `COc1ccccc1N1CCN(Cc2cc(Br)c(O)c3ncccc23)CC1`, for which the manual score is 1 (active). As to `COCc1nnc(NC(=O)C(C)C)s1`, the manual score was 0. `CCc1ccc(NCc2cc3c(C)nn(-c4ccccc4)c3[nH]c2=O)cc1`: the manual score was 0. In the case of `COc1cc(CNc2ccc(N3CCCC3)cc2)ccc1OCc1ccccc1`, the manual score was 0. On to `Cc1ccc(C2CC2c2n[nH]c(=S)n2-c2ccc(Cl)cc2)cc1` (centres undefined), for which the manual score is 0. The figure for `CC(C)CCn1c(S(=O)(=O)O)nc2ccccc21` is 0; for `O=C(CNC(=S)NC(=O)c1ccco1)c1ccccc1` it is 1 (active). In the case of `CC(/C=C\c1cccnc1)=C/C(=O)O`, the manual score was 0.

Consider `Cc1ccc(N2CC(C(=O)N/N=C/c3sccc3C)CC2=O)cc1` (centres undefined), for which the manual score was 0. For `COC(=O)[C@H](CC(C)C)NC(=O)Nc1ccc2c(c1)OCCO2`, the manual score is 0. Consider `CCCc1noc2c1/C(=N\O)CC(CC(C)SCC)C2` (centres undefined), for which the manual score was 0. Regarding `CSC1=NSC2=NC(=O)/C(=C/c3coc4ccccc4c3=O)C(=N)N12`, the manual score is 3. `CCCCCNc1nc(-c2ccccc2)cs1`: the manual score was 0. As for `Clc1ccccc1-c1nn2c(COc3ccccc3)nnc2s1`, the manual score is 0.

`O=c1c2cccnc2[nH]c(=S)n1Cc1ccccc1`: the manual score is 1 (active). In the case of `S=C(NCCc1ccccc1)Nc1ccc(Cl)cc1Cl`, the manual score was 0.

With `C=CCN(CC=C)C(=S)NC(=O)c1ccc(-c2ccccc2)cc1`, the manual score is 1 (active). As for `CC(=C/c1ccccc1)/C=N/n1c(-c2ccco2)n[nH]c1=S`, the manual score is 1 (active). Take `CCOC(=O)Cn1c(=N)n(Cc2ccccc2F)c2ccccc21`: the manual score is 0. The figure for `Cc1ccccc1C(=O)Nc1ccc2nc3n(c(=O)c2c1)CCC3` is 0; for `C=CCn1c(-c2cccs2)nc2ccccc21` it is 0.

With `COc1cccc2sc(Nc3nc(-c4ccccn4)cs3)nc12`, the manual score was 1 (active). The figure for `c1ccc(-c2nnc3ccc(N4CCCC4)nn23)cc1` is -1 (active). In the case of `Cc1nc2ccc(NS(=O)(=O)c3ccc4c(c3)OCCO4)cc2s1`, the manual score was 0. For `Cc1ccc(-c2cc(-c3ccccc3)[nH]c(=S)c2C#N)cc1`, the manual score was 1 (active). `CC(C)Cn1cnc2c(c(-c3ccccc3)c(-c3ccccc3)n2Cc2ccco2)c1=N`: the manual score is 0. Next, `CS(=O)(=O)c1ccc2nc(NC(=O)C3C4C=CC(C4)C3C(=O)O)sc2c1` (centres undefined): 0; `CC(C)OC(=O)c1c(NS(=O)(=O)c2ccccc2)sc2c1CCCC2`: 1 (active). As to `CC1CN(C2CC(C)(C)NC(C)(C)C2)CCC1=O` (centres undefined), the manual score was 0. In the case of `CSc1nc(-c2ccccc2)[nH]c(=S)c1C(C)=O`, the manual score is 1 (active).

Turning to `CCN(CC)CCN(CC)Cc1ccccc1Br`, the manual score is 0. With `CC1(C)Cc2c(sc3[nH]c(=S)n(Cc4ccco4)c(=O)c23)CO1`, the manual score was 1 (active). Regarding `CCC(=O)Oc1ccc(C/C(=N\O)c2ccc(O)cc2O)o1`, the manual score was -1 (active).

In the case of `COc1ccc(-c2ccnc3nc(Sc4ncc(C(F)(F)F)cc4Cl)nn23)cc1`, the manual score was 0. Turning to `O=C(c1ccccc1)N1CCCc2ccccc21`, the manual score was 0.

With `Cc1ccc(C(=O)NNC(=S)NC(=O)c2ccc(Cl)cc2)cc1`, the manual score is 1 (active). The figure for `CCn1c(=O)cc(OCC(=O)Nc2cccc(C)n2)c2ccccc21` is 0. Consider `FC(F)(F)c1ccc2nnc(-c3c(Cl)cccc3Cl)n2c1`, for which the manual score was 0. For `CCCOc1nc2c(c(=O)n(C)c(=O)n2C)n1Cc1cccc2ccccc12`, the manual score is 0. On to `Cc1ccc(OCC(=O)NNC(=O)C(C)Sc2ncnc3sc(C)c(C)c23)cc1` (centres undefined), for which the manual score was 1 (active).

Take `COCCN(C(=O)Cc1cccs1)C(C(=O)NCc1ccc(OC)cc1)c1ccccc1` (centres undefined): the manual score was 0. Take `Cc1cccc(C(=O)CC(=O)c2cc(Cl)ccc2O)c1`: the manual score is 0.5.

As to `O=c1c2cccnc2[nH]c(=S)n1CCCN1CCN(c2ccc(F)cc2)CC1`, the manual score was 1 (active).

Regarding `COc1ccc(Nc2nc(-c3cccc([N+](=O)[O-])c3)nc3ccccc23)cc1`, the manual score was 0. Regarding `CCCCC(=O)N1CCCC(c2nc3c(nnn3Cc3cc(C)ccc3C)c(=O)[nH]2)C1` (centres undefined), the manual score was 0. The figure for `CC(C)n1c(O)c(N=Nc2ccccn2)c2ccccc21` is 0; for `CCOC(=O)/C(=C\C=C1/Sc2cc(OCC)c(OCC)cc2N1CC)C(C)=O` it is 3.

The values above are taken from PubChem BioAssay AID623868 (Vanderbilt High Throughput Screening Facility, 2012).
